PTHR1 ag: agonists of human PTHR1 parathyroid hormone receptor | 0.075% of 410,000 active | Potency, µM (top dose mostly 115 µM), actives largely listed as activators | HEK293 GP2 PTHR1 cells, GloSensor cAMP luminescence, 1 h | Q03431; further: nearly all actives have a fitted effect of over 55% in size
Target sequence (Q03431 whole entry, looked up): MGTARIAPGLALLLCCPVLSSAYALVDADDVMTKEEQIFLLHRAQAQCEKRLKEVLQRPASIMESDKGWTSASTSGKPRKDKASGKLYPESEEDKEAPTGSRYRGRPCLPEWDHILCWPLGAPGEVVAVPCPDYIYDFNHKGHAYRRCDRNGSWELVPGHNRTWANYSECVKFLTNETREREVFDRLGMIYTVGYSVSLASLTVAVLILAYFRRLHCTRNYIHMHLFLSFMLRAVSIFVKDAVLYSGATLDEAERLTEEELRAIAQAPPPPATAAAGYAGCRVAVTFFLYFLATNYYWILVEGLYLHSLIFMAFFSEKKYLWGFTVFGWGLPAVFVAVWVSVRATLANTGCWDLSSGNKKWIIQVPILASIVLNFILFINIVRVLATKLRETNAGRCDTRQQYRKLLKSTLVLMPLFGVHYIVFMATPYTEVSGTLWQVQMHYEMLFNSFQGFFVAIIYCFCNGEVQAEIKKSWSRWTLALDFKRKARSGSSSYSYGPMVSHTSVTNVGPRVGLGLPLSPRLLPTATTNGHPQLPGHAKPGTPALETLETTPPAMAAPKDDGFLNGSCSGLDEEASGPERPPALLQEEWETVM
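HEK-293-derived GP2 cells expressing PTHR1 and a GloSensor cAMP reporter, 3,000/well, plated overnight, given luciferin plus IBMX (each 0.5 mM as added) for 1 h at 37 °C, then compound for 1 h at 37 °C. Luminescence was read after 15 min at room temperature.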
Abeta yeast res: restores growth of yeast expressing A-beta42 peptide; 0.063% of 410,000 active; AID 1347071; Potency, µM (highest dose often 46.1 µM), hits mostly activators; yeast expressing A-beta42, growth rescue, OD600, 48 h; response scale: 0% DMSO, 100% iron-clioquinol control; further: nearly all actives have a fitted effect of over 55% in size
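Yeast growth medium received pinned compounds, then yeast cells expressing toxic A-beta were added; plates incubated at 30 C for 48 hr. Growth read as absorbance at 600 nm, normalized to DMSO and equimolar FeCl3 plus clioquinol controls.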
aSyn yeast inh: alpha-synuclein toxicity inhibition in yeast | Yeast expressing alpha-synuclein, growth rescue, BacTiter-Glo, 24 h | Potency, µM (top dose mostly 46.1 µM), hits mostly activators | 0.14% of 370,000 active; further: nearly all actives have a fitted effect of over 65% in size
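Screening used galactose-induced yeast with toxic alpha-synuclein levels, exposed to compound for 24 hr at 30 deg C. Cell growth, read with BacTiter-Glo luminescence, gave the measured signal.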
FUS suppressor: suppressors of FUS proteinopathy in yeast. S. cerevisiae FUS-expressing, growth rescue, OD600, 24 h. Potency, µM (top dose mostly 76.6 µM), most hits filed as activators. 0.24% of 390,000 active. AID 1347120; further: nearly all actives have a fitted effect of over 55% in size
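Yeast expressing FUS under galactose induction, OD 0.005 in 2% galactose medium; compounds in a dilution series, 24 h at 30C. Growth rescue by absorbance at 600 nm; CP55940 positive control, DMSO negative.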
LDHA block: inhibitors of human lactate dehydrogenase A. P00338. purified LDHA, NADH/diaphorase-resazurin fluorescence; stronger effect = lower value. activity change, % (values are at about 110 or 230 µM). 0.15% of 480,000 active; in the data active means activity change below about -30%; inconclusive means mostly about -25% to -30%
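LDH5 2 nM; NADH 0.06 mM, pyruvate 0.2 mM; 200 mM Tris pH 7.4, EDTA, Tween-20; 5 min RT. Detection: diaphorase 0.133 mg/mL + resazurin 37 µM, fluorescence ex540/em590 at 0 and 20 min; normalized to enzyme-free and DMSO wells.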
TDP-43 yeast inh: rescues yeast growth from TDP-43 toxicity; TDP-43 expressing yeast growth rescue, BacTiter-Glo, 24 h; Potency, µM (series often up to 46.1 µM), hits mostly activators; 1.8% of 410,000 active; AID 652104; further: nearly all actives have a fitted effect of over 50% in size
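Galactose-induced TDP-43 yeast, OD600=0.02, compound pinned; 24 hr, 30 deg C; BacTiter-Glo luminescence for growth. Inhibitors of TDP-43 toxicity read as activators.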
A number is an active result; i = inactive; ? = inconclusive; nt = no result shown; [ ] = dose if it differs, or a comment. A selection: hits, their analogues and other compounds. The true share with any hit is near 1.9%. Unless noted, the call rests on the fitted dose curve; in most records, active means well fitted curve in the direction sought with a large enough effect; inconclusive means small, poorly fitted or top-dose-only effect, or another doubt; inactive means no such curve, though single readings can be large; an effect the other way counts as inactive or inconclusive.

SMILES | PTHR1 ag | Abeta yeast res | aSyn yeast inh | FUS suppressor | LDHA block | TDP-43 yeast inh
CC(C)=C(C#N)c1nc2ccccc2[nH]1 | nt | nt | nt | nt | i | nt
CCCc1nc(SCC(=O)Nc2ccccc2)c2c(=O)n(C)c(=O)n(C)c2n1 | i | i | i | i | i | i
Cc1cc(C(F)(F)F)nc(SCC(=O)O)n1 | nt | nt | nt | nt | i | nt
COC(=O)C1=C(C)N(Cc2ccccc2)C(=S)N[C@H]1c1cccc(F)c1 | i | i | ? | ? | i | 11µM
C[C@H](c1ccccc1)N1C[C@@H](COCc2ccccc2)Oc2cc(N3CC[C@@H](O)C3)ccc2S1(=O)=O | i | i | i | i | i | 28µM
O=C(N[C@H]1C/C=C\C[C@@H](CC(=O)N(CCO)Cc2ccccc2)C(=O)N[C@H](Cc2c[nH]c3ccccc23)COC1=O)OCC1c2ccccc2-c2ccccc21 | i | i | i | 20µM | i | i
Cc1ccc(N2CCN(C(=O)c3ccccc3F)CC2)c(C)c1 | i | i | i | i | i | ?
Cc1cccc(NC(=S)/N=C(\N)Nc2nc(C)c3ccccc3n2)c1 | i | ? | i | i | i | 20µM
O=S(=O)(NCc1c(Cl)cccc1Oc1ccccc1)c1ccc(F)cc1 | i | i | i | i | i | 17.8µM
Cc1ccccc1-c1nc(CSc2nc(C)c(CCO)c(=O)[nH]2)c(C)o1 | nt | nt | nt | nt | i | nt
Cc1ccc(-c2nc(N)sc2-c2ccccc2)cc1C | i | i | i | nt | i | 16µM
CCOc1ccc2c(c1)-c1c(ssc1=S)C(C)(C)N2 | i | i | i | i | i | 22.4µM
N/C(=N\OC(=O)CC1CCCCC1)c1ccncc1 | i | i | i | i | i | i
CCn1c(COc2cccc(C)c2)nnc1SCC(=O)Nc1cccc(C(=O)OC)c1 | i | i | i | i | i | 20µM
CC(=O)Nc1ccc(NC(=O)CC2C(=O)N(C3CCCCC3)c3nc4ccccc4n32)cc1 (stereo not given) | nt | nt | nt | nt | i | nt
Cc1cccnc1NC(=O)Nc1cccs1 | i | i | i | i | i | 5.01µM
COc1ccc(C(=O)C(Cl)C(=O)c2ccc(OC)cc2)cc1 | nt | nt | nt | nt | i | nt
COc1ccc(OC)c(S(=O)(=O)n2nnc3ccccc32)c1 | i | i | i | nt | i | ?
CC(C)c1cc(C(C)C)c(S(=O)(=O)NC(c2ccccn2)C23CC2C3)c(C(C)C)c1 (stereo not given) | i | i | ? | ? | i | 22µM
COc1ccc(/C=C/C(=O)c2ccccn2)cc1 | i | i | i | i | i | i[9.22 µM]
COc1cccc(C(O)c2nc(-c3cccc(CO)c3)cs2)c1 (stereo not given) | i | i | ? | i | i | i
CCCNc1nc(-c2ccc(Br)cc2)cs1 | nt | nt | nt | nt | i | nt
Cc1cccc(NC(=O)c2ccc(N3CCCCC3)c([N+](=O)[O-])c2)n1 | i | i | i | nt | i | 3.55µM
C=CCC[C@@H](Cc1ccc(F)cc1)C(=O)OC[C@@H](NC(=O)[C@@H](CC=C)CC(=O)N[C@@H](CO)Cc1ccccc1)C(C)(C)C | i | i | i | i | i | i
CCc1ccc(CCC(=O)Nc2ccc(Br)cc2)o1 | i | i | i | i | i | 22.4µM
SMILES | PTHR1 ag | Abeta yeast res | aSyn yeast inh | FUS suppressor | LDHA block | TDP-43 yeast inh
CC(C)(C)OC(=O)N1CCC(N[C@@H](Cc2c[nH]c3ccccc23)C(=O)NCCc2c[nH]c3ccccc23)(C(=O)NC2CCCCC2)CC1 | nt | nt | nt | 20µM | nt | nt
COc1ccc(-c2cc(-c3ccccc3O)[nH]n2)cc1OC | i | i | i | i | i | 12.6µM
N#CC(c1ccc(Cl)nn1)c1ccc(Cl)cc1Cl (stereo not given) | i | i | i | i | i | 12.6µM
COc1ccc(C(=O)O/N=C(\N)c2cccc(C)c2)cc1OC | i | i | i | i | i | 22µM
O=C(NCc1ccc2c(c1)OCO2)c1ccccc1 | i | i | i | i | i | i
O=C(C[n+]1c(Cl)ccc2ccccc21)c1ccc2ccccc2c1 | nt | nt | i | nt | i | nt
Cc1cc(C)c(S(=O)(=O)NCCc2sc3nc(-c4ccc(F)cc4)nn3c2C)c(C)c1 | i | ? | nt | i | i | 20µM
O=C(N[C@@H]1C/C=C\C[C@H](CC(=O)N(CCO)Cc2ccccc2)C(=O)N[C@@H](Cc2c[nH]c3ccccc23)COC1=O)OCC1c2ccccc2-c2ccccc21 | i | i | i | ? | i | i
O=C(c1ccco1)N1CCN(c2ccc([N+](=O)[O-])cc2Cl)CC1 | i | i | i | i | i | 14µM
